Assay results published in a collection of fitness landscapes (doi:10.1016/j.celrep.2020.107928).
Over roughly 81,000 sequences, “one-hybrid fitness for binding NBS DNA” has its median near -0.1; the highest 2% begin near 0.36. The entries come from a sample that favours the highest values as a whole.

B1: Caulobacter ParB omega fusion; a variant is named by its letters at X, in order, B8GW30 (parent)
chain: MESVVVGEPGMSEGRRGLGRGLSALLGEVDAAPAQAPGEQLGGSREAPIEILQRNPDQPRRTFREEDLEDLSNSIREKGVLQPILVRPSPDTAGEYQIVAGERAWRAAQRAGLKTVPIMVRELDDLAVLEIGIIENVQRADLNVLEEALSYKVLMEKFERTQENIAQTIGKSXSHVANXMRLLXLPDEVQSYLVSGELTAXHARAIAAAADPVALAKQIIEGGLSVRETEALARKAPNLSAGKSKGGRPPRVKDTDTQALESDLSSVLGLDVSIDHRGSTGTLTITYATLEQLDDLCNRLTRGI

Variants of: B1
Assay: one-hybrid fitness for binding NBS DNA (the Noc-binding site; scaled: cognate 1, non-cognate 0); higher = stronger binding
Conditions: with NBS DNA site
Procedure, shortened: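 In E. coli USO, a HIS3 reporter with its site placed 19 bp from the promoter was used to select Caulobacter ParB variants randomised at four specificity codons. Growth lasted 48 hours at 37°C on histidine-free M9 containing 0.1 mM IPTG and 5 mM 3-AT. Fitness was taken as the log change in variant-to-wild-type read ratio from Illumina sequencing of pre- and post-selection plasmids, rescaled between the non-cognate and cognate sites.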

Variant	one-hybrid fitness for binding NBS DNA
YRMT	≤ 0.2
EQDS	≤ 0.2
AANY	≤ 0.2
LYKT	≤ 0.2
ECMG	≤ 0.2
FKTC	≤ 0.2
RITH	≤ 0.2
RKTD	≤ 0.2
RKTS	0.583
RITN	≤ 0.2
RHTN	≤ 0.2
RKTH	0.233
RHTS	0.446
RSTH	≤ 0.2
RSTS	0.433
RITS	0.384
RHTP	≤ 0.2
RSTD	≤ 0.2
LQLL	≤ 0.2
ECRD	≤ 0.2
QQMC	≤ 0.2
IARN	≤ 0.2
SSHP	≤ 0.2
VQNC	≤ 0.2

Variant	one-hybrid fitness for binding NBS DNA
RMTN	≤ 0.2
RMTS	0.433
RMTD	≤ 0.2
YHNT	≤ 0.2
PFSK	≤ 0.2
QKMH	≤ 0.2
QAMQ	≤ 0.2
QCMS	0.379
QKMS	0.414
QSMQ	≤ 0.2
QRMK	0.404
QPMS	≤ 0.2
QSMS	0.302
QCMK	≤ 0.2
QKMD	≤ 0.2
QSMK	≤ 0.2
QRMQ	0.385
GNCM	≤ 0.2
LRKY	≤ 0.2
GYLG	≤ 0.2
KRMH	≤ 0.2
FYYR	≤ 0.2
DHLS	≤ 0.2
ANLH	≤ 0.2

Variant	one-hybrid fitness for binding NBS DNA
SFVC	≤ 0.2
PQMI	≤ 0.2
AHHY	≤ 0.2
RHNK	≤ 0.2
QMCI	≤ 0.2
PANW	≤ 0.2
VVKL	≤ 0.2
QPMY	≤ 0.2
QRMS	0.623
QRML	0.219
QRMN	0.295
QRMH	0.499
QRMY	0.463
QTMH	0.263
QRMP	≤ 0.2
QTMS	0.463
QRMD	0.26
QTMN	≤ 0.2
QCMY	≤ 0.2
YNGT	≤ 0.2
HRHE	≤ 0.2
VIRT	≤ 0.2
WQEG	≤ 0.2
FKND	≤ 0.2

Variant	one-hybrid fitness for binding NBS DNA
AVDT	≤ 0.2
IGHS	≤ 0.2
QQIS	0.352
QQPT	0.379
QQID	≤ 0.2
QQPH	≤ 0.2
QQPS	0.26
QQIT	0.389
MQSG	≤ 0.2
VVCV	≤ 0.2
YLMA	≤ 0.2
QYTS	0.396
QYTP	≤ 0.2
QYTT	0.401
QYTH	0.202
QYTR	0.572
QYTN	≤ 0.2
QYTD	≤ 0.2
QYTM	≤ 0.2
QYTY	≤ 0.2
AEMG	≤ 0.2
GTMM	≤ 0.2
HAVV	≤ 0.2
QQND	≤ 0.2

Variant	one-hybrid fitness for binding NBS DNA
QQNH	0.355
QQDR	0.388
QQNR	0.786
QQDC	≤ 0.2
QQDP	≤ 0.2
MWSL	≤ 0.2
SQER	≤ 0.2
THTW	≤ 0.2
TSGY	≤ 0.2
ASWL	≤ 0.2
TAQM	≤ 0.2
QTME	≤ 0.2
QAFD	≤ 0.2
QAAR	0.511
QAFS	0.218
QAFR	0.427
QAAN	≤ 0.2
QAAD	≤ 0.2
PSVW	≤ 0.2
VMFK	≤ 0.2
EIKV	≤ 0.2
RPPM	≤ 0.2
RAWR	0.248
RARR	0.635

Variant	one-hybrid fitness for binding NBS DNA
RAGP	≤ 0.2
RAIR	0.207
RAYR	0.412
RANR	0.507
RAPR	≤ 0.2
RAGH	≤ 0.2
RADR	≤ 0.2
RANN	≤ 0.2
RAGR	0.471
RALR	0.32
YIKT	≤ 0.2
MVAC	≤ 0.2
NQHS	≤ 0.2
NVTV	≤ 0.2
SDLG	≤ 0.2
PSTD	≤ 0.2
PRAY	≤ 0.2
THTY	≤ 0.2
TQQW	≤ 0.2
PELM	≤ 0.2
PRWT	≤ 0.2
RASR	0.417
RAQR	0.43
RASD	≤ 0.2

Variant	one-hybrid fitness for binding NBS DNA
RACR	0.379
RAHR	0.487
RAHH	≤ 0.2
RAHP	≤ 0.2
RACP	≤ 0.2
RASP	≤ 0.2
RACH	≤ 0.2
RAQM	≤ 0.2
RAQH	≤ 0.2
FSRL	≤ 0.2
GGQY	≤ 0.2
MRLP	≤ 0.2
AHPF	≤ 0.2
YNKI	≤ 0.2
KTLA	≤ 0.2
NNIC	≤ 0.2
PFKH	≤ 0.2
HTRG	≤ 0.2
QMRP	0.291
QMPS	0.235
QMLS	0.317
QMIS	0.289
QMDN	≤ 0.2
QMRH	0.584

Variant	one-hybrid fitness for binding NBS DNA
QMYN	≤ 0.2
QMRD	0.277
QMRN	0.439
QMRS	0.691
QMRF	0.303
QMYS	0.405
AQGA	≤ 0.2
NRGC	≤ 0.2
PIMT	≤ 0.2
PWNH	≤ 0.2
RINY	≤ 0.2
GPRC	≤ 0.2
TMHE	≤ 0.2
KEWT	≤ 0.2
MTEF	≤ 0.2
QMAS	0.389
QMAH	0.231
QMAD	≤ 0.2
VIGG	≤ 0.2
QTSK	0.224
QMWK	≤ 0.2
QKKK	0.437
QMKK	0.436
QTVK	≤ 0.2

Variant	one-hybrid fitness for binding NBS DNA
QKVK	≤ 0.2
QCKK	0.485
QTKK	0.596
QLKK	0.346
QKIK	≤ 0.2
QMPK	≤ 0.2
QPKK	≤ 0.2
THAP	≤ 0.2
SMSM	≤ 0.2
VLYQ	≤ 0.2
MNTI	≤ 0.2
MEPN	≤ 0.2
DERT	≤ 0.2
AAYK	≤ 0.2
LNIG	≤ 0.2
VYES	≤ 0.2
PHHR	≤ 0.2
NAEF	≤ 0.2
NGVK	≤ 0.2
AANT	≤ 0.2
QHQK	≤ 0.2
QHRK	0.362
QAHK	≤ 0.2
QRVK	0.218

Variant	one-hybrid fitness for binding NBS DNA
QRLK	0.329
QHKK	0.416
QIKK	0.243
QRKK	0.777
QAVK	≤ 0.2
QSVK	≤ 0.2
QAKK	0.396
QSKK	0.412
TDTW	≤ 0.2
VHWG	≤ 0.2
DTCT	≤ 0.2
VLPC	≤ 0.2
GGCG	≤ 0.2
PDVF	≤ 0.2
YPIT	≤ 0.2
SGYG	≤ 0.2
SCFT	≤ 0.2
METY	≤ 0.2
RRMH	0.403
RRMS	0.628
RRMN	0.245
RRMP	≤ 0.2
RCMH	≤ 0.2
RRMD	≤ 0.2

Variant	one-hybrid fitness for binding NBS DNA
TKWD	≤ 0.2
AEDA	≤ 0.2
APCN	≤ 0.2
YRRI	≤ 0.2
AVHL	≤ 0.2
TDRM	≤ 0.2
TYEH	≤ 0.2
HSVS	≤ 0.2
ARTM	≤ 0.2
HHLA	≤ 0.2
QYMT	0.416
QTMD	≤ 0.2
QYMY	0.453
QMMF	≤ 0.2
QYMS	0.314
QYMN	≤ 0.2
QMMS	0.333
QYMP	≤ 0.2
QTMT	0.551
QTMP	≤ 0.2
QMMT	0.378
QYMH	≤ 0.2
CSAE	≤ 0.2
YFMR	≤ 0.2

Variant	one-hybrid fitness for binding NBS DNA
TNFF	≤ 0.2
AHDA	≤ 0.2
FHFL	≤ 0.2
CNVL	≤ 0.2
HYMT	≤ 0.2
QPMT	≤ 0.2
QKMY	0.224
QAMT	0.346
QIMT	0.219
QCMT	0.477
QRMT	0.729
QLMT	0.34
QKMT	0.424
QRMG	0.329
QRMC	0.333
QSMT	0.368
QKMN	≤ 0.2
QLVV	≤ 0.2
KKDV	≤ 0.2
RLWA	≤ 0.2
WGTT	≤ 0.2
PARD	≤ 0.2
RCAQ	≤ 0.2
FSIR	≤ 0.2

Variant	one-hybrid fitness for binding NBS DNA
RTAQ	≤ 0.2
RTFT	0.417
RTAT	0.499
RTFP	≤ 0.2
RTFH	≤ 0.2
RTAF	≤ 0.2
YRWR	≤ 0.2
QYAW	≤ 0.2
CWPD	≤ 0.2
IVKR	≤ 0.2
TREN	≤ 0.2
RVKR	0.665
RVKT	0.652
RVKS	0.578
RVKD	≤ 0.2
RVVT	0.261
RVKN	0.203
RVKH	0.321
RVVR	0.3
RVKP	≤ 0.2
